A selection: hits, their analogues and other compounds. The true share with any hit is near 1.2%.
RGS4-Gao reg: modulators of RGS4 binding to Galphao, primary screen, biochemical, multiplexed bead flow cytometry | Guanine nucleotide-binding protein G(o) subunit alpha (Homo sapiens), P09471 | binding response (% of control), % at 10 µM | hit rate 0.33% among 220,000 | actives lie on both sides; in the data active means binding response below about 49% or above about 150%; inactive means in between;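 further: fluorescent Galphao activated with aluminum fluoride binding bead-coupled RGS4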
Target sequence (P09471 whole entry, looked up): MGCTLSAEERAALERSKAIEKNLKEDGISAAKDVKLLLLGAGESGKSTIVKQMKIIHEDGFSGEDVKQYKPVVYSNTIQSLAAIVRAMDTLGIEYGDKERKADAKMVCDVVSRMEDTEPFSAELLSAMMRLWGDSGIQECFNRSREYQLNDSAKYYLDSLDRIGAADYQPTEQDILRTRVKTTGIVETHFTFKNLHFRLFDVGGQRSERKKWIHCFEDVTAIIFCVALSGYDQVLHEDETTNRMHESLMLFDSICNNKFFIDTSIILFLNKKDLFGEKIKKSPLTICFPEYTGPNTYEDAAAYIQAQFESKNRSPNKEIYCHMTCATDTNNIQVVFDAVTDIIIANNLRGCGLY
RGS7-Gao: RGS7-Galphao binding modulators, primary screen, biochemical, multiplexed bead flow cytometry; Guanine nucleotide-binding protein G(o) subunit alpha (Homo sapiens), P09471; actives lie on both sides; binding response (% of control), % at 10 µM; hit rate 0.35% among 220,000; in the data active means binding response below about 49% or above about 150%; inconclusive means no clear call, values can overlap the other calls; inactive means in between;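 further: fluorescent Galphao held in activated GDP-AlF4 state binding bead-coupled RGS7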
RGS16-Gao HTS: modulators of RGS16 binding to Galphao, primary screen, biochemical, human proteins, multiplexed bead flow cytometry | AID 1441, 2008 | bead-based flow cytometry RGS16-Galphao binding, fluorescence; actives lie on both sides | binding response (% of control), % at 10 µM | hit rate 0.38% among 220,000; call rule not given here;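 further: Galphao activated by GDP with aluminum fluoride before binding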
Target sequence (O15492 whole entry, looked up): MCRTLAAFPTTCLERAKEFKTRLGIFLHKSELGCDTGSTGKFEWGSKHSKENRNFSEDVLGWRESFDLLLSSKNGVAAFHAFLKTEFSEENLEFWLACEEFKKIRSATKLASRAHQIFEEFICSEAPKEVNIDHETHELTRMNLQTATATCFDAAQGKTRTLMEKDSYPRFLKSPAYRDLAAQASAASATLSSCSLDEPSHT
Target sequence (P09471 whole entry, looked up): as the sequence (P09471 whole entry, looked up) above
Avidin fluor: green autofluorescence of compounds with avidin beads – biophysical, 488/530 nm, flow cytometry, artefact control, profiling panel. AID 1775, 2009. hit rate 0.38% among 220,000. fluorescence (KMESF) at 10 µM. compound fluorescence 488/530 nm; stronger effect = higher value; in the data active means fluorescence above about 47
GSH fluor: compound fluorescence on glutathione beads, profiling panel, artefact control, biophysical, 488/530 nm, flow cytometry | fluorescence (KMESF) at 10 µM | hit rate 0.25% among 190,000 | GSH beads flow cytometry, compound fluorescence 488/530 nm; stronger effect = higher value; in the data active means fluorescence above about 89;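 further: glutathione beads carrying GST-tagged Bcl family fusion proteins plus one bare bead set; values are compound well signal with DMSO vehicle wells as background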
RGS8-Gao reg: RGS8-Galphao binding modulators, primary screen, biochemical, multiplexed bead flow cytometry; Guanine nucleotide-binding protein G(o) subunit alpha (Homo sapiens), P09471; hit rate 0.34% among 220,000; actives lie on both sides; response (percent of control binding), % at 10 µM; in the data active means response below about 60% or above about 140%; inactive means in between;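 further: Galphao activated as the GDP aluminium fluoride complex binding bead-coupled RGS8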
* hit, by the source's call; ? = inconclusive; . = not tested or not shown.

SMILES	RGS4-Gao reg	RGS7-Gao	RGS16-Gao HTS	Avidin fluor	GSH fluor	RGS8-Gao reg
CCOC(=O)c1[nH]c(C)c(C(=O)Nc2ccc(C)c(Cl)c2)c1C	100.2	109.7	100.6	62*	25	102.0
COCc1cc(CN2CCCC2)c(O)c2ncccc12	104.0	113.6	101.3	66*	14	100.8
Cc1c(NC(=O)c2cccs2)cccc1C(=O)O	92.0	89.9	89.0	18	28	100.6
COc1ccc(C(CC(=O)O)NS(=O)(=O)c2ccc(C)cc2)cc1 (stereo not drawn)	98.7	101.3	97.4	32	17	99.5
COC(=O)CSc1nc(-c2ccccc2)c2c(c1C#N)CCCC2	98.7	103.4	105.4	6	260*	99.1
Cn1c(SCC(N)=O)nnc1-c1ccccc1	107.0	105.6	115.1	14	49	105.1
COc1ccc(S(=O)(=O)N2CCCC(C(=O)NCCC(C)C)C2)cc1 (stereo not drawn)	97.5	?	102.0	9	12	99.0
Cc1c(C(=O)OC(C)C)sc(NC(=O)C2CCCO2)c1C(=O)OC(C)C (stereo not drawn)	96.5	94.2	80.6	4	93*	96.0
Cc1ccc(/C(=N/Nc2nc3ccccc3s2)C2=C(O)c3ccccc3C2=O)cc1	102.0	102.5	116.0	24	10	107.5
O=C(COC(=O)c1ccc(S(=O)(=O)NCc2ccco2)cc1)c1ccccc1	99.6	102.1	106.4	6	11	102.3
Cn1ncc(Cl)c1C(=O)NC1C2CC3CC(C2)CC1C3 (stereo not drawn)	97.3	98.1	107.8	20	11	101.4
O=c1c2ccccc2c(C=Nc2cccc(O)c2)c(O)n1-c1ccc2c(c1)OCO2	85.4	92.6	100.3	57*	12	98.0
Cc1noc(C)c1COc1cccc(C(=O)Nc2ccccc2N2CCOCC2)c1	103.6	101.2	103.2	16	12	101.9
Cc1ccc(C)c(NC2=C(Cl)C(=O)OC2OC(C)C)c1 (stereo not drawn)	98.2	100.3	101.0	11	10	101.9
CC(O)c1cccc(NC(=O)CCC(=O)O)c1 (stereo not drawn)	98.9	101.6	101.2	6	261*	98.2
CC(=O)Nc1nnc(Cc2ccccc2)s1	108.5	107.0	108.0	7	264*	110.0
CCOC(=O)CSc1nc2cc3c(cc2cc1C)OCO3	114.2	140.4	97.1	72*	12	98.5
CC(C)Sc1nc2c([nH]c3ccccc32)c(=O)n1C	104.5	117.8	111.0	57*	11	102.0
O=c1oc2ccccc2c(O)c1/C=N/c1ccccn1	104.1	103.5	89.0	6	263*	102.8
CCCCC(=O)Nc1cccc(C(C)O)c1 (stereo not drawn)	103.5	102.5	101.6	22	9	103.2
CCOC(=O)/C(=N\Nc1ccccc1Cl)N1CCN(c2ccccc2OC)CC1	105	106	114	12	17	106
CCOc1nc(-c2ccccc2Cl)nc2ccccc12	102.5	?	102.3	3	.	101.6
CCn1c(CSc2nc3ccccc3s2)nnc1SCC(=O)c1ccc(O)c(O)c1	67.7	66.6	64.6	4	268*	76.4
O=C1CCc2cc(S(=O)(=O)NC(Cc3ccccc3)C(=O)NCCC3=CCCCC3)ccc2N1 (stereo not drawn)	105.8	143.2	101.9	54*	20	97.0
Cc1nnc(-c2cnn(C)c2N)n1Cc1ccccc1F	103.8	96.6	107.6	6	270*	102.6
SMILES	RGS4-Gao reg	RGS7-Gao	RGS16-Gao HTS	Avidin fluor	GSH fluor	RGS8-Gao reg
Cc1cc2nc(-c3ccc(SCC(=O)Nc4ccc5c(c4)OCCO5)nc3)[nH]c2cc1C	101.4	108.8	101.4	53*	11	101.0
COc1ccc(C2NC(=O)C(C)S2)cc1 (stereo not drawn)	96.0	135.7	99.3	51*	10	95.8
CC(CCc1ccco1)NC(=O)Nc1cccc(F)c1 (stereo not drawn)	105.8	107.3	108.4	10	52	103.4
O=S1(=O)[C@H]2CC3O[C@]2(C[C@@H]3c2ccc(F)cc2)CN1Cc1ccc(Cl)cc1	89.2	?	92.2	8	.	95.0
CCOC(=O)c1c(NC(=O)N/N=C/c2ccccc2OCC)sc(C(C)=O)c1C	90.3	90.1	27.3	5	447*	84.8
COc1ccccc1NC(=O)CN1CCN(CC(=O)Nc2ccc(Cl)c(C(F)(F)F)c2)CC1	104.6	103.2	102.8	9	6	105.7
Cn1c(=O)n(Cc2ccccc2)c(=O)c2c1nc1n2CCS1	96.1	100.3	102.1	6	266*	98.5
CN(CCO)C(=O)c1cccc2c1-c1ccccc1C2=O	100.0	103.7	102.8	8	259*	99.4
Cc1occc1C(=O)NN=C1C2CC3CC(C2)CC1C3	101.4	100.5	103.0	8	105*	100.7
COC(=O)c1sccc1NC(=O)c1c(C)noc1C	96.7	97.0	92.1	33	10	95.6
Cc1onc(-c2ccccc2Cl)c1C(=O)OCC(=O)N1CCCc2ccccc21	105.6	106.2	105.1	8	267*	102.0
c1ccc(Cn2c(CSc3nnnn3-c3ccccc3)nc3ccccc32)cc1	84.5	97.1	25.7	3	237*	97.2
Cc1ccc(C2=NN(CCC(=O)NCc3ccc4c(c3)OCO4)C(=O)CC2)cc1	115.2	114.8	119.4	32	226*	97.3
Cc1ncc([N+](=O)[O-])n1CC(=O)N/N=C/c1ccccc1F	100.2	103.7	100.4	14	26	101.0
CCOC(=O)CCCNC(=O)COC(=O)c1cccc(C)c1O	96.5	91.6	105.7	7	261*	97.1
COC(=O)c1c(NC(=O)CSc2nnc(-c3ccco3)n2Cc2ccccc2)sc(C)c1C	99.6	104.2	102.4	8	268*	102.0
CCN(CC)CCNC(=O)c1ccccc1C(=O)c1ncc[nH]1	112.6	139.4	112.2	107*	19	106.2
Cc1ccc(C(=O)N/C(=C\c2ccco2)C(=O)NCCCn2ccnc2)cc1C	105.1	104.0	157.5	11	14	112.0
CC(C)Cn1cnc2c(c(-c3ccccc3)c(-c3ccccc3)n2Cc2ccco2)c1=N	105.7	101.9	105.6	8	251*	101.7
O=c1[nH]c(=O)n(Cc2ccco2)c2c1C(C(F)(F)F)(C(F)(F)F)N=C(c1ccc(F)cc1)N2	97.8	103.9	98.0	11	8	106.1
CCOC(=O)C(CSCC(=O)c1ccc(Br)cc1)NC(=O)OC(C)(C)C (stereo not drawn)	100.9	103.9	105.6	8	12	101.4
FC(F)(F)c1ccc(-n2ccnc2)nc1	82.3	85.8	28.4	5	265*	77.7
CC(C)=CC(=O)OCC(=O)Nc1ccccc1Cl	98.4	100.7	99.0	7	266*	97.9
Cc1ccccc1NC(=O)/C=C1\SC(=O)NC1=O	101.5	100.9	101.9	13	15	100.0
Cc1[nH]c(=O)[nH]c(=O)c1/C=N/NC(=O)[C@H](C)N	101.4	?	99.7	12	.	99.9

Screening data from PubChem BioAssay.
